Results published in PubChem BioAssay (NCATS).
Results filed as inconclusive are left out. The source made the active and inactive calls. Unless noted, calls follow the shape of the dose curve; as a rule, active = well fitted cell-killing curve with a large enough effect; inconclusive = small, poorly fitted or top-dose-only effect; inactive = flat fitted curve, though single readings scatter.

Tests used:
[1] = Cell Viability - LYMP2-002 (AID 977);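 also: series mostly up to about 92 µM; compound exposure lasted 24 h at 37 °C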
Summary of the method: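 Human lymphoblastoid cells, 2500/well, complete medium; 5 h 37 C settle; compound 24 h 37 C; CellTiter-Glo, 30 min RT; luminescence. Decrease in ATP = cytotoxicity; AC50 via Hill equation.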

[2] = Cell Viability - LYMP2-006 (AID 978);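 also: series mostly up to about 92 µM; cells exposed to compound for 24 hours; nearly all actives have a fitted effect of over 60% in size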
Summary of the method: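 In this cytotoxicity screen, the human lymphoblastoid line grew in complete medium with test compounds for 24 hr at 37 C. Cellular ATP served as the viability signal.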

[3] = Cell Viability - LYMP2-007 (AID 979);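 also: cells exposed to compound for 24 h before reading; nearly all actives have a fitted effect of over 60% in size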
Summary of the method: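 Cells are seeded at 2500 per well and rested 5 hr. Compounds are then added over a concentration series for 24 hr at 37 C. CellTiter-Glo is added for 30 min at room temperature before luminescence reading.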

[4] = Cell Viability - LYMP2-008 (AID 980); also: nearly all actives have a fitted effect of over 60% in size
Summary of the method: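 Cells seeded at 2500/well and rested 5 hr at 37 C; compounds added over a concentration range and incubated 24 hr at 37 C; CellTiter-Glo added, 30 min at room temperature; luminescence read and AC50 fitted with Hill model.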

[5] = Cell Viability - LYMP2-010 (AID 981);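 also: cells exposed to compound for 24 hours at 37 °C; nearly all actives have a fitted effect of over 55% in size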
Summary of the method: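 Steps: seed 2500 LYMP2-010 cells per well; incubate 5 hr at 37 C; add compound; incubate 24 hr at 37 C; add CellTiter-Glo, wait 30 min at room temperature; read luminescence. Concentration-response fitted to Hill equation for AC50.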

[6] = Cell Viability - LYMP2-012 (AID 982);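 also: cellular ATP by luciferase luminescence where a drop means cytotoxicity; cells exposed to compound for one day before reading; nearly all actives have a fitted effect of over 55% in size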
[7] = Cell Viability - LYMP2-014 (AID 983); also: series mostly up to about 92 µM; nearly all actives have a fitted effect of over 50% in size
Summary of the method: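 Cells are plated at 2500/well and left 5 hr at 37 C. Compounds are added across a concentration range and incubated 24 hr at 37 C in complete medium. CellTiter-Glo is added, and luminescence is read after 30 min at room temperature.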

[8] = Cell Viability - LYMP2-016 (AID 984);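 also: cells exposed to compound for 24 hours at 37 °C; nearly all actives have a fitted effect of over 55% in size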
Summary of the method: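 Concentration-dependent ATP depletion measured in LYMP2-016 lymphoblastoid cells, 24 h, 37 C; luciferase-based luminescent detection; Hill-equation AC50.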

[9] = Cell Viability - LYMP2-018 (AID 985);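 also: compound exposure lasted 24 hr at 37 °C; nearly all actives have a fitted effect of over 50% in size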
Summary of the method: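 Seed 2500 lymphoblastoid cells per well, incubate 5 hr at 37 C, add compound and incubate 24 hr at 37 C, add CellTiter-Glo, wait 30 min at room temperature, then read luminescence.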

[10] = Cell Viability - LYMP2-020 (AID 986); also: series mostly up to about 92 µM; nearly all actives have a fitted effect of over 55% in size
Summary of the method: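 Seed 2500 cells per well and incubate 5 hr at 37 C. Add compounds at a concentration series and incubate 24 hr at 37 C. Add CellTiter-Glo, wait 30 min at RT, read luminescence, and fit a Hill curve for AC50.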

[11] = Cell Viability - LYMP2-022 (AID 987); also: nearly all actives have a fitted effect of over 55% in size
Summary of the method: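 Cells were seeded at 2500 per well, rested 5 hr at 37 C, and treated with titrated compounds for 24 hr at 37 C. Cellular ATP was then quantified by luciferase luminescence, and AC50 values were derived from Hill-modelled concentration-response curves.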

[12] = Cell Viability - LYMP2-024 (AID 988); also: nearly all actives have a fitted effect of over 60% in size
Summary of the method: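 qHTS cytotoxicity, human lymphoblastoid line, complete medium; 24 h cpd treatment, 37 C; CellTiter-Glo ATP luminescence readout; tetraoctylammonium bromide positive control; AC50 via Hill fit.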

[13] = Cell Viability - LYMP2-026 (AID 989); also: nearly all actives have a fitted effect of over 50% in size
Summary of the method: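 Cells are seeded at 2500 per well and held 5 hr at 37 C. Compounds are added in concentration series for 24 hr, then CellTiter-Glo reagent is applied and luminescence read.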

[14] = Cell Viability - LYMP1-002 - Assay at 24 hr (AID 993)
Summary of the method: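 Acute toxicity is measured as concentration-dependent loss of cellular ATP in a human lymphoblastoid line (Coriell LYMP1-002) after 24 h treatment in complete medium. ATP is quantified by luciferase luminescence and AC50 derived by Hill modelling.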

[15] = Cell Viability - LYMP1-002 - Assay at 40 hr (AID 994); also: nearly all actives have a fitted effect of over 60% in size
Summary of the method: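 Cells are plated at 2500 per well and rested 5 hr at 37 C. Compounds are added and incubated 40 hr at 37 C. CellTiter-Glo reagent is added for 30 min at room temperature before luminescence is read.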

[16] = qHTS Assay for Identification of Small Molecule Inducers of Hypoxia Response (AID 2120; active = well fitted curve in the direction sought with a large enough effect in the signal ratio, with a control signal flat, not every such curve was filed as active; the % refers to the signal ratio)
Summary of the method: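 Cell-based qHTS for reporter induction: hypoxia response element controlled beta-lactamase in ME-180 cells. Compounds incubated 17 h at 37 degrees C; activity from blue/green (460/530 nm) ratio, inducers ranked by AC50.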

[17] = target: Estrogen receptor (Homo sapiens) (UniProt P03372); experiment: qHTS assay for small molecule antagonists of estrogen receptor alpha signaling (AID 588513; active = well fitted curve in the direction sought with a large enough effect in the signal ratio, with a control signal flat, not every such curve was filed as active; the % refers to the signal ratio)
Chain of Estrogen receptor (Homo sapiens) (P03372 whole entry, looked up): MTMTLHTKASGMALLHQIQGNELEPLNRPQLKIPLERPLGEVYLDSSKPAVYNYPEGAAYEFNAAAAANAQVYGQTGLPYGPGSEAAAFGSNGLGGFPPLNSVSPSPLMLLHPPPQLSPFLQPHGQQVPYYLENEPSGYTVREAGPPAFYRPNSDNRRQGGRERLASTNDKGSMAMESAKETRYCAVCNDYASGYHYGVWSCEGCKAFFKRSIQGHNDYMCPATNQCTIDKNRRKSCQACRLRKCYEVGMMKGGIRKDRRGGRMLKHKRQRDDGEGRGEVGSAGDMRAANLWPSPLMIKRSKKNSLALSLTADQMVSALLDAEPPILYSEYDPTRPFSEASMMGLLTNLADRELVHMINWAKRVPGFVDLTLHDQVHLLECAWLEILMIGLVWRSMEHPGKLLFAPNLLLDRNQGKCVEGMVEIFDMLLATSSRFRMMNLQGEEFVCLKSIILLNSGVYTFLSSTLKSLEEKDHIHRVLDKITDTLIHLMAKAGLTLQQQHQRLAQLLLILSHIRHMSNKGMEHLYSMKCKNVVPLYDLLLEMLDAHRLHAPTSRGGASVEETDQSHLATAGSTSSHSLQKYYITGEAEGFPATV
Summary of the method: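 Antagonist-mode qHTS in ER-alpha-UAS-bla HEK 293 cells: compound titration, 0.5nM estradiol for 18 h, CCF4 fluorescence, Hill-derived IC50.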

[18] = target: Estrogen receptor (Homo sapiens) (UniProt P03372); experiment: qHTS assay for small molecule agonists of estrogen receptor alpha signaling (AID 588514; calls by dose curve; also: nearly all actives have a fitted effect of over 70% in size)
Summary of the method: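 Efficacy is expressed against 20 nM 17-beta-estradiol (100%) and DMSO basal (0%); EC50 from Hill equation. Assay: beta-lactamase reporter in ER-alpha-UAS-bla HEK 293 cells, 18 h compound incubation, CCF4 detection.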

Measured: Potency

Cc1cccc(C)c1
inactive: [1] | [2] | [3] | [4] | [5] | [6] | [7] | [8] | [9] | [10] | [11] | [12] | [13] | [14] | [15] | [16] | [17] | [18]

C=C(C)C(=O)OCCCCCCCCCC
inactive: [1] | [2] | [3] | [4] | [5] | [6] | [7] | [8] | [9] | [10] | [11] | [12] | [13] | [14] | [15] | [16] | [17] | [18]

FB(F)F
inactive: [1] | [2] | [3] | [4] | [5] | [6] | [7] | [8] | [9] | [10] | [11] | [12] | [13] | [14] | [15] | [16] | [17] | [18]

CCC=O
inactive: [1] | [2] | [3] | [4] | [5] | [6] | [7] | [8] | [9] | [10] | [11] | [12] | [13] | [14] | [15] | [16] | [17] | [18]

Nc1cccc2c(=O)[nH][nH]c(=O)c12
inactive: [1] | [2] | [3] | [4] | [5] | [6] | [7] | [8] | [9] | [10] | [11] | [12] | [13] | [14] | [15] | [16] | [17] | [18]

CCCCCCCCCCCCC1CO1 (centres undefined)
inactive: [1] | [2] | [3] | [4] | [5] | [6] | [7] | [8] | [10] | [11] | [12] | [13] | [14] | [15] | [16] | [17] | [18]

C=CCCC
inactive: [1] | [2] | [3] | [4] | [5] | [6] | [7] | [8] | [9] | [10] | [11] | [12] | [13] | [14] | [15] | [16] | [17] | [18]

Cc1cc(C)c(N)cc1C
inactive: [1] | [2] | [3] | [4] | [5] | [6] | [7] | [8] | [9] | [10] | [11] | [12] | [13] | [15] | [16] | [17] | [18]

Nc1ccc([N+](=O)[O-])c(N)c1
inactive: [1] | [2] | [3] | [4] | [5] | [6] | [7] | [8] | [9] | [10] | [11] | [12] | [13] | [15] | [16] | [17] | [18]

CC=O
inactive: [1] | [2] | [3] | [4] | [5] | [6] | [7] | [9] | [10] | [11] | [12] | [13] | [14] | [15] | [16] | [17] | [18]

Cc1ccc(S(=O)(=O)NC2CCCCC2)cc1
inactive: [1] | [2] | [3] | [5] | [6] | [7] | [8] | [9] | [10] | [11] | [12] | [13] | [14] | [15] | [16] | [17] | [18]

NC(=O)/N=N/C(N)=O
inactive: [1] | [2] | [3] | [4] | [6] | [7] | [8] | [9] | [10] | [11] | [13] | [14] | [15] | [16] | [17] | [18]

CC/C=C/C#N
inactive: [1] | [2] | [3] | [4] | [6] | [7] | [8] | [10] | [11] | [12] | [13] | [14] | [15] | [16] | [17] | [18]

Cc1nc2ccc(Cl)cc2[nH]1
inactive: [1] | [2] | [3] | [4] | [5] | [6] | [7] | [8] | [10] | [11] | [12] | [13] | [15] | [16] | [17] | [18]

Cc1ccc2ccccc2c1[N+](=O)[O-]
inactive: [1] | [2] | [3] | [4] | [6] | [7] | [9] | [10] | [11] | [12] | [13] | [14] | [15] | [16] | [17] | [18]

CC(=O)OC(C)C
inactive: [1] | [2] | [3] | [4] | [5] | [6] | [7] | [8] | [10] | [11] | [12] | [13] | [14] | [15] | [16] | [17] | [18]
